According to the supplement of paper PMC6805474:
Values without a mark were called inactive.

Experiments:
[1] = tested on: Schistosoma mansoni schistosomula (NMRI); test: phenotypic severity score (0-4); higher = more antischistosomal effect, active = 2 or more; settings: 10 µM
[2] = tested on: Schistosoma mansoni schistosomula (Liberian); test: drug effect (1 - score/DMSO control score) (fraction); higher = more antischistosomal effect, active = 0.5 or more; extreme values may be limits of the assay; settings: 10 µM
Procedure, shortened: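 Drug effect was calculated by comparing the mean score of the test wells with the mean score of the DMSO wells, and any negative value was set to zero. Duplicate wells of 50 Liberian-strain S. mansoni schistosomula, mechanically transformed from cercariae and pre-incubated at least 12 h, received 10 µM compound in Medium 199 with 5% FCS at 37 °C, 5% CO2, with 0.1% DMSO in the comparison wells. Visual scoring at 10× took place at 24, 48 and 72 h on a quarter-point scale from 3 (normal) to 0 (dead), and a plate counted only if its DMSO wells averaged at least 2.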
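For phenotypic severity score (0-4) in this document: visual microscopic scoring of shape, motility and density changes versus 0.5% DMSO solvent controls, one point per descriptor, degeneracy or death scored 4, mean of duplicate wells.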

Row | SMILES | phenotypic severity score ([1]; 24 h) | phenotypic severity score ([1]; 48 h) | phenotypic severity score ([1]; 72 h) | drug effect ([2]; 24 h) | drug effect ([2]; 48 h) | drug effect ([2]; 72 h)
1 | Cc1cccc(C(=O)Nc2ccnc(N(C)C3CCN(CC(C)C)CC3)c2)c1 | 0 | 0 | 0 | 0.1 | 0.243 | 0.212
2 | CC(C)(C)C(O)C(Oc1ccc(-c2ccccc2)cc1)n1cncn1 (centres undefined) | 1 | 0 | 0 | 0.0909 | 0.15 | 0.127
3 | CO/C=C(/C(=O)OC)c1ccccc1Oc1cc(Oc2ccccc2C#N)ncn1 | 0 | 0 | 0 | 0.05 | 0.027 | 0.111
4 | Cc1nn(Cc2ccccc2)c(Cl)c1C(=O)NC1CCCCCC1 | 2 (active) | 0 | 0 | 0.0455 | 0.05 | 0.0727
5 | O=C1O[C@@H](CO)CN1c1cc(F)c(C2=CCN(Cc3ccccc3)CC2)c(F)c1 | 0 | 0 | 2 (active) | 0.05 | 0.111 | 0.188
6 | CC1COC(Cn2cncn2)(c2ccc(Oc3ccc(Cl)cc3)cc2Cl)O1 (centres undefined) | 2 (active) | 1 | 2 (active) | 0.136 | 0.25 | 0.0727
7 | CCc1nn(C)c(C(=O)NCc2ccc(Oc3ccc(C)cc3)cc2)c1Cl | 1 | 1 | 2 (active) | 0.364 | 0.55 (active) | 0.455
8 | O=C1O[C@@H](COc2ccon2)CN1c1cc(F)c(C2=CCN(Cc3ccccc3)CC2)c(F)c1 | 0 | 0 | 0 | 0.1 | 0.167 | 0.25
9 | CO[C@@H]1CN(c2ccc(C#CC3(O)CN4CCC3CC4)c(Cc3ccccc3)n2)C[C@H]1O (some centres undefined) | 0 | 0 | 0 | < 0 | < 0 | 0.111
10 | CO/N=C(\C(=O)OC)c1ccccc1CO/N=C(\C)c1cccc(C(F)(F)F)c1 | 1 | 0 | 0 | 0.05 | 0.027 | 0.152
11 | Nc1c2c(nc3sc4c(c13)CCCC4)CCCC2 | 4 (active) | 4 (active) | 4 (active) | 0.545 (active) | 0.8 (active) | 0.564 (active)
12 | CC1(C)OB(O)c2ccc(C3=NOC(c4cc(Cl)c(F)c(Cl)c4)(C(F)(F)F)C3)cc21 (centres undefined) | 2 (active) | 0 | 1 | 1 (active) | 1 (active) | 1 (active)
13 | Cc1nn(C)c(C)c1NS(=O)(=O)c1c(Cl)cc(-c2ccnc(N3CCNCC3)c2)cc1Cl | 0 | 0 | 0 | 0.15 | 0.0811 | 0.152
14 | Cc1cc(C2=NOC(c3cc(Cl)c(F)c(Cl)c3)(C(F)(F)F)C2)ccc1C(=O)NCc1ccc2c(c1)C(C)(C)OB2O (centres undefined) | 0 | 0 | 0 | 0.2 | 0.135 | 0.167
